The list is not random: actives were taken first. Their share in the collection is about 12%.
L3MBTL1 inh: L3MBTL1 (human) inhibition | AlphaScreen L3MBTL1–H3K9me1 peptide binding | Q9Y468 | AID 485360 | 230,000 tested, 0.66% active | Potency, µM (doses to about 57.1 µM), actives largely listed as inhibitors; further: nearly all actives have a fitted effect of over 60% in size
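AlphaScreen proximity signal between nickel-chelate acceptor and streptavidin donor beads (final 10 ug/mL) reports binding of 50 nM L3MBTL1 to 75 nM biotin-H3 K9me1 peptide; complex incubated with compounds 30 min at room temperature; cefsulodin titration as control.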
Sfp PPTase inh: blocks B. subtilis Sfp PPTase activity. 310,000 tested, 3.5% active. Biochemical Sfp PPTase activity, qHTS. Q9F4F7. Potency, µM, most hits filed as inhibitors;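 further: the enzyme is Sfp with the accession as filed and its product quenches rhodamine fluorescence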
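Fluorescence-quenching assay: 15 nM Sfp-PPTase preincubated 15 min at room temperature with compound, then 5 uM rhodamine-CoA and 12.5 uM BHQ-2-labelled YbbR peptide added. Fluorescence (ex 525/em 598 nm) read at start and after 30 min; difference gives rate.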
G9a block: G9a (human) methyltransferase inhibition; Q96KQ7; G9a H3K9 monomethylation, AlphaScreen, 2 h; Potency, µM (doses to about 102 µM), usual class: inhibitors; 350,000 tested, 8.8% active; AID 504332; further: nearly all actives have a fitted effect of over 75% in size
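G9a (20 nM) was preincubated 15 min with compound, then reacted 2 h at room temperature with 500 nM biotin-H3K9 peptide and 20 µM SAM. Monomethyl-H3K9 detected by AlphaScreen using anti-H3K9me1 antibody.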
BAZ2B block: BAZ2B (human) inhibition; Q9UIF8; AlphaScreen BAZ2B-H3K14Ac peptide displacement; Potency, µM (highest dose often 114 µM), most hits filed as inhibitors; 360,000 tested, 4.4% active; further: nearly all actives have a fitted effect of over 60% in size
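Inhibition is scored as reduced AlphaScreen emission. The BAZ2B/b-H3(5-23)K14Ac complex (50 nM each) in PBS pH 7.4, 0.01% Tween-20 meets compound (up to 110 uM) for 30 min at RT before bead addition.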
HP1b chromo inh: inhibitors of HP1-beta chromodomain binding to methylated histone tails | AlphaScreen HP1-beta / biotin-H3K9me3 peptide binding | Potency, µM (series often up to 114 µM), usual class: inhibitors | 390,000 tested, 0.56% active | AID 540317; further: nearly all actives have a fitted effect of over 70% in size
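AlphaScreen: HP1-beta (50 nM) preformed 30 min with biotin-H3(1-18)K9me3 peptide (50 nM) in PBS pH 7.4, 0.01% Tween-20. Compound added for 30 min at RT, then streptavidin donor/nickel chelate acceptor beads (10 ug/mL) for 30 min.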
JMJD2A Tudor: inhibitors of human JMJD2A Tudor domain; AlphaScreen JMJD2A-Tudor / H3K4me3 peptide binding; Potency, µM (top dose mostly 114 µM), actives largely listed as inhibitors; 390,000 tested, 4.4% active; AID 504339; further: nearly all actives have a fitted effect of over 50% in size
A number is an active result; . = inactive; ? = inconclusive; / = not tested or not shown; [ ] = dose if it differs, or a comment. The call rests on the fitted dose curve; in most records, active means well fitted curve in the direction sought with a large enough effect; inconclusive means small, poorly fitted or top-dose-only effect, or another doubt; inactive means no such curve, though single readings can be large; an effect the other way counts as inactive or inconclusive.

SMILES	L3MBTL1 inh	Sfp PPTase inh	G9a block	BAZ2B block	HP1b chromo inh	JMJD2A Tudor
CSc1ccc(/C=N/n2c(COc3ccccc3)n[nH]c2=S)cc1	/	.	22.4µM	?	?	?
CCc1ccc(S(=O)(=O)Nc2ccc3oc(C)c(C(=O)OCCOC)c3c2)cc1	/	/	.	.	.	.
CCN(CC)C(=O)CSc1nnc(-c2ccccn2)n1-c1ccc(C)c(C)c1	.	.	.	45µM	.	?
CC(C)CC(c1nnnn1C(C)C)N1CCN(C(=O)c2ccco2)CC1 (configuration not stated)	.	/	.[0.501 µM]	.	.	.
Cc1oc2ncn(CC(C)C)c(=O)c2c1C(=O)NCCc1ccc(Cl)cc1	/	/	.	.	.	.
CSc1nnc(NC(=O)c2nc(S(=O)(=O)Cc3ccccc3)ncc2Cl)s1	/	.	50µM	45µM	.	16µM
CN(C)S(=O)(=O)c1ccc(Cl)c(NC(=O)CN2CCCCCC2)c1	.	.	.	.	.	.
COc1ccc(CNC(=O)Cc2c(C)c3c(cc(C)c4c(C)coc43)oc2=O)cc1	/	/	.	.	.	.
CCN1CCN(CC(=O)N2N=C(c3ccc(OC)cc3)CC2c2ccc(OC)cc2)C(=O)C1=O (configuration not stated)	.	.	.	.	.	79µM
CCOC(=O)c1c(C)oc2c1cc(NS(=O)(=O)c1ccc(C)cc1)c1ccccc12	/	/	.	.	.	.
CCCN(CCC)CCCNC(=O)c1sc2nc3n(c(=O)c2c1C)CCC3	/	/	.	.	.	.
COc1ccccc1N1C(=O)N(C(C)=O)C2C1Nc1ccccc1N2C (configuration not stated)	.	.	7.1µM	/	.	?
CC(C)(C)OC(=O)N1CCC(c2c(C(=O)NCCN3CCOCC3)cnn2-c2ccc(F)cc2F)CC1	/	/	.	.	.	.
Cc1cc(-c2nn3c(-c4ccccc4)nnc3s2)c2ccccc2n1	.	?	2.2µM	.	.	.
COC(=O)COc1ccc2c(c1)O/C(=C\c1ccco1)C2=O	/	56.2µM	25.1µM	?	.	?
CC1=CC(=Nc2c(C)n(C)n(-c3ccccc3)c2=O)C=CC1=O	.	8.9µM	10µM	45µM	/	/
Cc1cc(C)nc(NC(=O)c2ccc(C)c([N+](=O)[O-])c2)n1	.	.	.	.	.	.
Nc1c(C(=O)Nc2ccc(F)cc2)sc2nc(-c3ccco3)ccc12	.	7.9µM	40µM	.	.	.
CSC1=N/C(=C\c2ccc(C)o2)C(=O)S1	28.2µM	?	12.6µM	44.7µM	.	?
CN1CCc2c(c3cnc4cc(Cl)ccc4c3n2C)C1	/	/	/	/	.	.
O=C(c1ccc2c(c1)OCCO2)N(Cc1cccnc1)c1nc2ccc(F)cc2s1	/	/	?	.	.	.
Cc1ccccc1NC(=S)NC1CCCC1	.	.	.	.	.	.
Cc1c(N=NC2=C(O)CC(C)(C)CC2=O)c(=O)n(-c2ccccc2)n1C	.	40µM	.[12.7 µM]	35µM	?	50µM
CCOC(=O)C1CCN(C(=S)NC(=O)c2cccs2)CC1	/	.	39.8µM	.	?	.
CCCCCCCCCCCCCCCCOCC(CO)OC (configuration not stated)	/	.	.	/	/	/
SMILES	L3MBTL1 inh	Sfp PPTase inh	G9a block	BAZ2B block	HP1b chromo inh	JMJD2A Tudor
CC[C@@H](c1ccccc1)n1c(=O)n2n(c1=O)[C@H]1[C@H](O)[C@H]3O[C@@H]3/C(=N/OC[C@@H](O)COCc3ccco3)[C@@H]1CC2	/	.	/	/	/	/
CN1/C(=C\C(=O)CSc2nnc(N)s2)C(C)(C)c2ccccc21	.	.	.	.	.	.
c1ccc(Nc2nc(N3CCCC3)nc(N3CCOCC3)n2)cc1	/	/	/	/	.	.
CCN(C(=O)c1cc2c(Cl)nc3ccc(C)cc3c2s1)c1cc(OC)ccc1OC	/	/	.	.	.	.
Cc1ccccc1NC(=O)c1c(C)oc2ccc(O)c(CN3CCN(C)CC3)c12	/	/	.	.	.	.
COCCCN1C(=O)/C(=C/c2ccc(CNS(=O)(=O)c3ccccc3)o2)C(C(=O)OC)=C1C	.	14.1µM	28.2µM	.	.	56.2µM
CCn1c2ccc(C)cc2c2nnc(SCCN3CCOCC3)nc21	.	.	45µM	.	.	.
CCC(CC)N1CCN(CC2CC=CCC2)CC1 (configuration not stated)	.	?	10µM	/	?	1.78µM
Cc1ccc2nc(SCc3nc(-c4ccccc4C)no3)[nH]c2c1	/	/	.	.	.	.
O=C(c1ccccc1)c1nc2c(n1O)CCCCC2	.	.	56µM	79µM	.	.
CS(=O)(=O)N1CCc2cc(C(=O)NCc3ccccc3)ccc21	/	/	.	.	.	.
CC(Cl)C(=O)NNc1cccc(Cl)n1 (configuration not stated)	.	50.1µM	.	.	.	.
CCOC(=O)C1(CC)CC(CSc2nc3ccccc3[nH]2)OC1=O (configuration not stated)	/	.	.[12.7 µM]	?	.	89.1µM
Cc1ccc2oc3c(c(=O)c2c1)C(c1cccs1)N(CCCN(C)C)C3=O (configuration not stated)	.	?	39.8µM	.	.	.
Cc1cc(C)nc(N/N=C2/CCSc3ccc(F)cc32)n1	/	.	35.5µM	.	.	.
Cc1ccccc1CSc1nnc(NC(=O)Cc2cccs2)s1	?	.	.	70.8µM	.	.
Cc1csc(NC(=O)c2ccc(Cl)cc2[N+](=O)[O-])n1	/	.	.	.	.	.
Cc1cc(C(=O)CSCCCn2c(=O)[nH]c3ccccc32)c(C)n1C	.	.	.[12.7 µM]	?	.	50.1µM
Oc1ccc(Cl)cc1CNCC1CCCO1 (configuration not stated)	/	.	.[2.33 µM]	50µM	?	3.2µM
CN(Cc1cc([N+](=O)[O-])c2cccnc2c1O)C1CCCCC1	.	.	.	7.9µM	/	/
COc1ccc(Cc2nnc(N/N=C/c3ccc(O)cc3O)[nH]c2=O)cc1OC	3.5µM	?	.	5µM	.	14µM
CCN(CC)c1ccc(/C=N/N(c2ccccc2)c2ccccc2)c(O)c1	.	.	?	10µM	?	8.9µM
CC(C)(C)c1ccc(C2C3=C(CCCC3=O)NC3=C2C(=O)c2ccccc23)cc1 (configuration not stated)	.	.	40µM	?	.	25µM
Cc1ccc(C(=O)NCC(c2cccnc2)N2CCc3ccccc32)cc1C (configuration not stated)	/	/	?	?	.	?
Cc1ccc2scc(N3CCN(c4ccc(F)cc4)CC3)c(=O)c2c1	/	/	.	?	.	?
COc1cc(NC(=O)c2cnc(N)o2)cc(C(=O)Nc2cccc(C(F)(F)F)c2)c1	/	.	.	?	.	.

Screens deposited in PubChem BioAssay by National Center for Advancing Translational Sciences (NCATS).
